{"source": "PubChem BioAssay AID1117290", "about": "(Broad Institute, 2014)", "note": "Entries with a potency or affinity are not part of this list. Activity calls are given as the source filed them.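 How the source made its calls: active means every replicate test called active, each showing a drop in signal with a fitted potency within twice the top tested dose; inconclusive means tests disagree, or fits are weak, flat midrange or poor; inactive means every test flat, rising or fitted past the limit.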"}
{"assay": "A549 cell cytotoxicity, dose response, cytotoxicity control, CellTiter-Glo luminescence, dry powder, set 18 (AID 1117290)", "conditions": "A549 viability, CellTiter-Glo ATP luminescence, 72 h; series mostly up to 26 µM"}
{"smiles": "O=S(=O)(Nc1cc(C(F)(F)F)ccc1N1CCCCC1)c1ccc(Br)cc1", "outcome": "inactive"}
{"smiles": "CC(=O)N1CCN(C(=O)CNC(=O)Nc2ccc(C)cc2)CC1", "outcome": "inactive"}
{"smiles": "O=S(=O)(O)c1ccc(N2N=C(c3ccccc3)CC2c2ccccc2)cc1", "note": "(stereo not given)", "outcome": "inactive"}
{"smiles": "COc1ccc(C(=O)O)cc1S(=O)(=O)Nc1ccc(N2CCCCC2)cc1C(F)(F)F", "outcome": "inactive"}
{"smiles": "O=C(Nc1cc(C(F)(F)F)ccc1N1CCCCC1)c1ccc(S(=O)(=O)O)cc1", "outcome": "inactive"}
{"smiles": "COc1ccc(C(=O)Nc2cccc(C(F)(F)F)c2)cc1S(=O)(=O)O", "outcome": "inactive"}
{"smiles": "CC(=O)N1CCN(C(=O)C2(NC(=O)Nc3cccc(F)c3)CCCCC2)CC1", "outcome": "inactive"}
{"smiles": "O=[N+]([O-])c1cccc(S(=O)(=O)Nc2cc(C(F)(F)F)ccc2N2CCCCC2)c1", "outcome": "inactive"}
{"smiles": "CC(=O)N1CCN(C(=O)C2(NC(=O)Nc3cccc(C(F)(F)F)c3)CCCCC2)CC1", "outcome": "inactive"}
{"smiles": "CC(=O)N1CCN(C(=O)C2(NC(=O)Nc3ccc(C(F)(F)F)cc3)CCCCC2)CC1", "outcome": "inactive"}
